Pf growth 48h: inhibits P. falciparum growth in the first generation, 48 h; Potency, µM (doses to about 28.7 µM), for the others: at the highest dose activity change, negative = inhibition, most hits filed as inhibitors; P. falciparum luciferase growth in erythrocytes, 48 h; 310,000 compounds, 5.9% hits; also: potency is read from the fitted curve at half-maximal effect
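Here the parasites carry a stable luciferase gene and grow inside erythrocytes in Albumax-based RPMI medium with compound for one erythrocytic cycle. Activity is scored as loss of luminescent signal.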
HCMV inh: human cytomegalovirus inhibition | HFF cells, HCMV-luciferase reporter, 72 h; hits give low values | activity change, negative = inhibition, % at 57.5 µM | 410,000 compounds, 4.5% hits; in the data active = activity change below about -60%; inconclusive = no clear call, values can overlap the other calls; inactive = above about -39%
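After 16 h attachment at 37C, HFF cells received test compound and HCMV-luciferase (1 PFU/cell); reporter luminescence read 72 h later, data normalized against buffer-only and known inhibitor Salinomycin.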
Pf growth 96h: inhibits malaria parasite growth, 96 h. 320,000 compounds, 6.9% hits. Potency, µM (series often up to 28.7 µM), inactives show at the top dose activity change, negative = inhibition, most hits filed as inhibitors. AID 504834. P. falciparum luciferase reporter growth, 96 h; also: potency is read from the fitted curve at half-maximal effect
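Delayed-death screen, second-generation endpoint: infected erythrocytes, 2% hematocrit, 0.05% parasitemia final; 96 hours at 37 C, 5% CO2; luciferase detection reagent; luminescence decrease equals reduced growth.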
HCV inhibitor: HCV inhibition. Huh7.5.1 HCVcc-Cre infection, luciferase reporter, 44 h. Potency, µM (series often up to 41.8 µM), inactives show at the highest dose activity change, negative = inhibition, actives largely listed as inhibitors. 340,000 compounds, 3.4% hits; also: potency is read from the fitted curve at half-maximal effect
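Seed cells (1,000/well) for 4 h; treat with compound and infect with HCVcc-Cre, moi about 0.5. Incubate 44 h, then detect luciferase activity.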
Starred values were filed as active, the others as inactive; ? = inconclusive; / = no result given; + = active, no number; [ ] = dose if it differs, or a comment. An excerpt weighted towards active compounds, which were near 13% of everything screened. Unless noted, calls follow the shape of the dose curve; as a rule, active = well fitted inhibition curve with a large enough effect; inconclusive = small, poorly fitted or top-dose-only effect, or another doubt; inactive = no such curve, though single readings can be large or run the other way. % is scaled to controls: 0 for no effect and ±100 for the full control effect.

SMILES	Pf growth 48h	HCMV inh	Pf growth 96h	HCV inhibitor
CCOC(=O)NNC1CC(=O)N(c2ccccc2)C1=O (stereo unspecified)	28.4%	-2.5	38.3%	9.3%
CCCCC(=O)Nc1cc2nn(-c3ccc(OCC)cc3)nc2cc1C	/	32.1	/	/
Cc1cc[n+](Cc2ccccc2)cc1	3.7µM*	?	9.28µM*	?
CC(C)OC(=O)/C=C1\C[C@@H](c2ccccc2C(F)(F)F)O[C@@H](c2ccccc2C(F)(F)F)O1	/	0.5	/	/
O=C(Nc1ccccn1)c1cc(-c2cccc(Cl)c2)nc2ccccc12	3.29µM*	-71.3*	43.5%	15.8µM*
C=CCn1c(SCC(=O)c2[nH]c(C)c(C(C)=O)c2C)nnc1-c1ccncc1	18.7%	50.0	/	?
COC(=O)C1=C(c2ccc(C(C)=O)cc2)C[C@@H]2CC[C@H]1N2C(=O)NC1CC1	-5.4%	32.7	14.3%	10.4%
FC(F)(F)c1ccc2c(c1)ncc1c(-c3ccccc3)nn(-c3ccccc3)c12	/	5.6	/	/
COc1ccc(C2=Nn3c(nnc3-c3ccccn3)SC2)cc1	/	11.0	?	-28.9%
Cc1ccc(C(=O)Cn2nnc3ccccc32)cc1	137.4%	-1.4	11.7µM*	-1.4%
Cn1cnc2c(=O)oc3ccc(S(=O)(=O)N4CCN(c5cccc(Cl)c5)CC4)cc3c21	/	14.7	/	/
COc1ccc(C(=O)Cn2c(C(=O)/C=C/c3ccccc3)nc3ccccc32)cc1	10.4µM*	10.8	/	?
CCOC(=O)c1c(NC(=O)CCS(=O)(=O)c2ccccc2)sc2c1CCN(C)C2	?	5.9	?	-8.3%
CN(C)Cc1c(O)c(Cl)cc2c3c(c(=O)oc12)CCCC3	/	-17.5	-20.8%	-6.8%
Fc1ccc(NCc2cccn2-c2nnc(N3CCOCC3)s2)cc1	/	21.4	/	/
CCOc1ccc(S(=O)(=O)N2CCN(C(=S)NCc3ccccc3)CC2)cc1	2.33µM*	-6.5	2.08µM*	?
CCC(=NCCc1ccccc1)c1c(O)[nH]c(=O)[nH]c1=O	19.6%	28.4	?	0.316µM*
COc1ccccc1/C=N/NC(=O)NC12CC3CC(CC(C3)C1)C2	?	-19.8	2.4%	?
Cc1ccc(-c2cc(C(=O)N3CCN(c4ccccc4O)CC3)c3ccccc3n2)cc1	3.29µM*	59.3	?	-13.8%
CCOc1ccccc1CNC(=O)c1cnc2sc(N3CCCCCC3)nn2c1=O	/	-27.6	/	/
Cc1cc(C(=O)OCC(=O)c2cccc([N+](=O)[O-])c2)c2cccc(C)c2n1	?	-1.8	0.415µM*	5.4%
Cc1cccc2c1-c1sc(C(=O)N3CCN(c4ccccc4)CC3)cc1CO2	/	8.2	/	/
O=C(OCC(=O)c1c[nH]c2ccccc12)c1cccc([N+](=O)[O-])c1	8.28µM*	-5.6	13.1µM*	-0.1%
CCCSc1nc(-c2ccccc2)[nH]c1S(=O)(=O)c1ccc(C)cc1	/	-16.7	/	/
CCOC(=O)C1Nc2ccc(Br)cc2C2C=CCC12 (stereo unspecified)	?	13.4	13.1µM*	-25.0%
SMILES	Pf growth 48h	HCMV inh	Pf growth 96h	HCV inhibitor
Cc1ccc(-n2nnnc2SCC(=O)NCCc2ccccc2)cc1C	/	-6.8	/	/
CC(=O)Nc1ccc(-c2sc(Nc3cccc4ccccc34)n[n+]2-c2ccccc2)cc1	34.5%	17.4	40.7%	0.7%
COc1ccc(NC(C)C(=O)N/N=C/c2ccccc2OCc2cccc(Br)c2)cc1 (stereo unspecified)	?	13.6	35.2%	11.2µM*
Nc1ccc(C(=O)C(=O)c2ccc(N)cc2)cc1	0.0%	-8.5	39.4%	5.1%
Cc1cccc(-n2c(-c3ccco3)nc3ccccc3c2=O)c1C	-18.9%	-75.7*	?	9.6%
CCCCCn1c(NC(=O)c2ccco2)c(S(=O)(=O)c2ccc(C)cc2)c2nc3ccccc3nc21	5.22µM*	/	?	-11.8%
N#C/C(=C\c1ccc(Sc2ccc(Cl)cc2)o1)c1nc2ccccc2[nH]1	0.185µM*	-67.8*	-12.1%	?
O=C1C2C3C=CC(c4ccccc4)(C2C(=O)N1c1cccc(Cl)c1)C1C(=O)N(c2cccc(Cl)c2)C(=O)C31 (stereo unspecified)	-15.2%	-11.7	-1.4%	10µM*
COc1ccccc1CN1CCc2c([nH]c3ccccc23)C1	?	44.9	4.3%	-17.1%
O=C(CSc1ccccc1)N/N=C/c1ccccc1O	?	?	7.2%	?
COCCOC(=O)C1=C(C)NC(=O)N(C(C)=O)C1c1ccc(Cl)cc1 (stereo unspecified)	?	39.3	2.33µM*	-3.6%
C[C@H](NC(=O)OCc1ccccc1)C(=O)NNC(=O)[C@H](C)NC(=O)OCc1ccccc1	-9.9%	-11.8	6.1%	23.2%
O=C(COc1ccc(Cl)cc1)OCc1cc(=O)n2nc(-c3cccs3)sc2n1	/	26.1	/	/
Cc1ccccc1Cn1c(CN2CCC(C(=O)NCCc3ccccc3)CC2)cc2ccccc21	/	6.9	/	/
CCOC(=O)c1c(C)[nH]c(C)c1S(=O)(=O)NCC(=O)NCc1cccc(Br)c1	/	5.1	/	/
CC(C)OC(=O)c1nn2c(C(F)(F)F)cc(-c3ccco3)nc2c1Cl	8.4%	-4.0	13.1µM*	8.5%
COc1ccc(CSCC(=O)N/N=C/c2ccccc2O)cc1	?	-14.0	-13.9%	8.91µM*
CN(c1ccccc1)S(=O)(=O)c1cccc(NC(=O)c2cccc(C#N)c2)c1	13.1µM*	0.0	?	10µM*
COc1cc2c(cc1OC)-c1c3c(cc4c1[C@@H](C2)N(C)CC4)OCO3	?	-75.6*	?	?
CC(C)(C)C(=O)NCCCc1nc2ccccc2n1CCCOc1ccc(Cl)cc1	?	-84.5*	30.2%	?
COc1ccc(OC)c(CN2CCN(C(=O)CNC(=O)c3ccc(C(C)(C)C)cc3)CC2)c1	?	-27.8	11.7µM*	1.4%
COC(=O)c1[nH]c2cccc(C)c2c1NC(=O)CN1CCN(C(=O)c2ccco2)CC1	?	29.9	11.7µM*	-14.3%
O=C(Nc1nc2cc3c(cc2s1)OCCO3)c1ccc([N+](=O)[O-])o1	-14.6%	-4.3	8.28µM*	-3.8%
CC(=O)c1ccccc1OCCCOc1cccc2cccnc12	/	-83.3*	/	?
CCOc1cc([C@@H]2C[C@H]3CN(c4ccccc4)C(=O)[C@]34CCCN24)ccc1OC	?	-68.6*	-2.5%	?
SMILES	Pf growth 48h	HCMV inh	Pf growth 96h	HCV inhibitor
CCCCN(CCCNC(=O)c1c(C)oc2nc[nH]c(=O)c12)Cc1ccccc1	/	-19.1	/	/
Cc1cc(NC(=O)Nc2cccc(Cl)c2)n(-c2ccccn2)n1	?	0.0	?	11.2µM*
Cc1ccc(Cc2nc3ccccc3nc2SCC(=O)N2CCCc3ccccc32)cc1	/	79.8	/	/
CCN(CC)CCCNC(=O)c1sc2nc3n(c(=O)c2c1C)CCCCC3	/	-15.2	/	/
O=S(=O)(c1ccccc1)N1CCN(C(=S)NCc2ccccc2)CC1	2.62µM*	16.5	2.08µM*	27.0%
CN1CCN(c2nc(N(C)C)oc(=O)c2C#N)CC1	-13.3%	-16.3	0.0037µM*	3.3%
O=C(c1nn2c(C(F)(F)F)cc(-c3cccs3)nc2c1Br)N1CCCc2ccccc21	-7.0%	-15.1	?	?
Cc1ccsc1C(=O)Nc1cc(C(C)(C)C)nn1-c1ccccc1	?	-109.7*	/	?

High-throughput results as filed in PubChem BioAssay.
